Measured values taken from ChEMBL document CHEMBL3988442, “University of Dundee, Small-Polar-MMV Screening Library” (2021).
For some assays here: Potency and affinity values are given separately.

Experiments:
Design in all cases: scale not given: direction of the effect not stated beside the values
[1] = target: Protein translocase subunit SecA (Escherichia coli (strain K12)) (UniProt P10408); experiment: Assay to Identify E. coli SecA ATPase Inhibitors; assay type: functional; conditions: 30 µM
[2] = target: T1, Ubiquitin-activating enzyme e1, putative (Leishmania donovani (strain BPK282A1)) (UniProt E9BSI1); experiment: Leishmania donovani Ubiquitin Activating Enzyme (LdE1); assay type: functional; conditions: 30 µM
T1 sequence (whole entry): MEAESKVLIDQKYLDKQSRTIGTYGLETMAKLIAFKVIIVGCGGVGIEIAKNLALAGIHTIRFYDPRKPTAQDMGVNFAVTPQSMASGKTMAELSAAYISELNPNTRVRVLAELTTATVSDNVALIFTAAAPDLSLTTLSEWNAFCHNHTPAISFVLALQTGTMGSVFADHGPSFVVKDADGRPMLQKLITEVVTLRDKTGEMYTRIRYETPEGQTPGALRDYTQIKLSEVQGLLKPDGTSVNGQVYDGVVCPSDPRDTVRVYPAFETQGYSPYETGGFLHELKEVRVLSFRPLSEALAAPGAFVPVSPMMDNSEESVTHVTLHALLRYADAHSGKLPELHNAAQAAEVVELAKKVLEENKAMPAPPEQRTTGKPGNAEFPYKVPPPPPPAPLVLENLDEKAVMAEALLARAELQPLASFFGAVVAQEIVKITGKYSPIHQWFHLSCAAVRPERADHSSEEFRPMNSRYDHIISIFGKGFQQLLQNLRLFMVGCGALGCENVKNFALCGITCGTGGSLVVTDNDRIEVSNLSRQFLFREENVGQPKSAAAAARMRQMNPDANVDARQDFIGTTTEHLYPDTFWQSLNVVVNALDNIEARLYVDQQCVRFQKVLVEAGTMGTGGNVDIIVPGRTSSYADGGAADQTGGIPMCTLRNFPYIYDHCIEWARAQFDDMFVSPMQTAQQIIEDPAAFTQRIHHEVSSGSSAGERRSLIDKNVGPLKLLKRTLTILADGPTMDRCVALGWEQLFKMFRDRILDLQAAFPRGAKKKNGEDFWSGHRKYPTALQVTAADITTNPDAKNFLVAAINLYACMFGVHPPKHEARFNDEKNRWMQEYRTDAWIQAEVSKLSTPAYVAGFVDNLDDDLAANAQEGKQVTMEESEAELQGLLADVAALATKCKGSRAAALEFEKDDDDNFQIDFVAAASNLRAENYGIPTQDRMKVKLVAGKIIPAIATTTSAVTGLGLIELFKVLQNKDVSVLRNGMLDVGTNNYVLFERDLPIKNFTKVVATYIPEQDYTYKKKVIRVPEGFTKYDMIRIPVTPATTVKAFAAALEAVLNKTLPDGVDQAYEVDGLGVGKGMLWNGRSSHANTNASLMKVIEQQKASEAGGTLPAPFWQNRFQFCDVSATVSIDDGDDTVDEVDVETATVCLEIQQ

[3] = target: AMP-activated protein kinase, AMPK (Homo sapiens) (UniProt P54646+O43741+P54619+Q9UGJ0+Q9Y478+Q13131+Q9UGI9); experiment: AMP-dependent Kinase enzyme assay. An in vitro enzyme assay that detects ADP turnover that is directly proportional to AMPK activity. This uses naive AMPK that is activated during the assay with MK-8722; assay type: functional; conditions: 30 µM
[4] = target: Sialic acid-binding Ig-like lectin 9 (Homo sapiens) (UniProt Q9Y336); experiment: Hs-Siglec9 ALPHAscreen SOP 20170721; conditions: 10 µM
Trypanosoma cruzi = experiment: Trypanosoma cruzi phosphomannomutase and mannose-1-phosphate guanylyltransferase assay; assay type: functional; conditions: 10 µM
[5] = target: T2, Arginase-2, mitochondrial (Homo sapiens) (UniProt P78540); experiment: in vitro enzyme assay to detect the production of urea directly proportional to the activity of Arginase II; assay type: functional; conditions: 33.3 µM; note: in the data most compounds retested in dose-response had high values
T2 sequence (whole entry): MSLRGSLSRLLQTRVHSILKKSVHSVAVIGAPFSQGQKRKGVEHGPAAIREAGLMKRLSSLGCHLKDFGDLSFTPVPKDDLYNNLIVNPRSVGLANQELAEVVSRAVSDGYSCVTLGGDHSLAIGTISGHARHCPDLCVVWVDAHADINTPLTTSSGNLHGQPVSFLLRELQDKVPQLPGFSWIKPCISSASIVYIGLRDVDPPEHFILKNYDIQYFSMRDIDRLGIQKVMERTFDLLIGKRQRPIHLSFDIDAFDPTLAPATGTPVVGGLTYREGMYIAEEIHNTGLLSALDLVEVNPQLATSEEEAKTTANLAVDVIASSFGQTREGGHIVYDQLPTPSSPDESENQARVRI

[6] = target: T3, Proteasome subunit beta (Trypanosoma cruzi) (UniProt O96673); experiment: Trypanosoma cruzi proteasome chymotrypsin-like activity (TcProtChymo) assay.; note: in the data most compounds retested in dose-response had high values; assay type: functional; conditions: 9.37 µM
T3 sequence (whole entry): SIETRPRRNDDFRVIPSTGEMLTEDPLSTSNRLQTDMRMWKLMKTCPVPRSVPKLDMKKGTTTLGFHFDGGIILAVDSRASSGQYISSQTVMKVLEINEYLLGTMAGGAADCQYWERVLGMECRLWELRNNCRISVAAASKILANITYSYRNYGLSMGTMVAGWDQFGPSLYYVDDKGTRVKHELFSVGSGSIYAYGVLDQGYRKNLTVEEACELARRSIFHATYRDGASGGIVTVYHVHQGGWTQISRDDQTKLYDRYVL

Homo sapiens = species on record: Homo sapiens; experiment: To identify inhibition of the IFN signalling (Jak-Stat) pathway via expression of an eGFP reporter gene under the control of an IFN-stimulated response element (ISRE) containing MxA promoter.; assay type: functional; conditions: 30 µM
[7] = target: T4, Tyrosyl-tRNA synthetase, putative (Trypanosoma cruzi (strain CL Brener)) (UniProt Q4DSP6); experiment: Trypanosoma cruzi tyrosyl tRNA synthetase (TcYRS) _High Tyrosine SOP; assay type: functional; conditions: 30 µM; note: in the data most compounds retested in dose-response had high values
T4 sequence (whole entry): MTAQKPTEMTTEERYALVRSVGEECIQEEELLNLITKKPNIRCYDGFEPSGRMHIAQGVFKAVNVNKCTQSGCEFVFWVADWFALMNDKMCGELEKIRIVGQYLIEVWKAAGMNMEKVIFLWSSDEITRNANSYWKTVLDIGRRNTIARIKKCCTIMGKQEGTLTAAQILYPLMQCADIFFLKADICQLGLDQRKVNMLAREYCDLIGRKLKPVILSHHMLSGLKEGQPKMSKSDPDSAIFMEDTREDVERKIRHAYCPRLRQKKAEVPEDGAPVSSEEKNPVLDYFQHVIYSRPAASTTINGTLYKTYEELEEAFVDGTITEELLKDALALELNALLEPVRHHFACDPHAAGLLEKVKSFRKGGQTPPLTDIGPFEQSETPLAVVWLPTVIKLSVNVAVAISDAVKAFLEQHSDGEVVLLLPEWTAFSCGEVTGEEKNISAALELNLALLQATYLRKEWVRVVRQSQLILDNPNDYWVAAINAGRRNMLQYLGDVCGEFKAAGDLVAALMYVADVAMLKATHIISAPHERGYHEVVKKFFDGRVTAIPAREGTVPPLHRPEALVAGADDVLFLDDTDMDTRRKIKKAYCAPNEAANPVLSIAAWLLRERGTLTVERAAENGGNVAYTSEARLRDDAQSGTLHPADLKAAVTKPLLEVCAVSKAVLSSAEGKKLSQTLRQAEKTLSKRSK

[8] = target: T4, Tyrosyl-tRNA synthetase, putative (Trypanosoma cruzi (strain CL Brener)); experiment: Trypanosoma cruzi tyrosyl tRNA synthetase (TcYRS) SOP; assay type: functional; conditions: 30 µM
[9] = target: Chromo domain-containing protein 1 (Saccharomyces cerevisiae (strain ATCC 204508 / S288c) (Baker's yeast)) (UniProt P32657); experiment: ScCHD-1 Enzyme Inhibition Assay; assay type: functional; conditions: 30 µM; note: in the data most compounds retested in dose-response had high values
Chromo domain-containing protein 1 (Saccharomyces cerevisiae (strain ATCC 204508 / S288c) (Baker's yeast)), sequence (P32657 whole entry, the tested form may be a part): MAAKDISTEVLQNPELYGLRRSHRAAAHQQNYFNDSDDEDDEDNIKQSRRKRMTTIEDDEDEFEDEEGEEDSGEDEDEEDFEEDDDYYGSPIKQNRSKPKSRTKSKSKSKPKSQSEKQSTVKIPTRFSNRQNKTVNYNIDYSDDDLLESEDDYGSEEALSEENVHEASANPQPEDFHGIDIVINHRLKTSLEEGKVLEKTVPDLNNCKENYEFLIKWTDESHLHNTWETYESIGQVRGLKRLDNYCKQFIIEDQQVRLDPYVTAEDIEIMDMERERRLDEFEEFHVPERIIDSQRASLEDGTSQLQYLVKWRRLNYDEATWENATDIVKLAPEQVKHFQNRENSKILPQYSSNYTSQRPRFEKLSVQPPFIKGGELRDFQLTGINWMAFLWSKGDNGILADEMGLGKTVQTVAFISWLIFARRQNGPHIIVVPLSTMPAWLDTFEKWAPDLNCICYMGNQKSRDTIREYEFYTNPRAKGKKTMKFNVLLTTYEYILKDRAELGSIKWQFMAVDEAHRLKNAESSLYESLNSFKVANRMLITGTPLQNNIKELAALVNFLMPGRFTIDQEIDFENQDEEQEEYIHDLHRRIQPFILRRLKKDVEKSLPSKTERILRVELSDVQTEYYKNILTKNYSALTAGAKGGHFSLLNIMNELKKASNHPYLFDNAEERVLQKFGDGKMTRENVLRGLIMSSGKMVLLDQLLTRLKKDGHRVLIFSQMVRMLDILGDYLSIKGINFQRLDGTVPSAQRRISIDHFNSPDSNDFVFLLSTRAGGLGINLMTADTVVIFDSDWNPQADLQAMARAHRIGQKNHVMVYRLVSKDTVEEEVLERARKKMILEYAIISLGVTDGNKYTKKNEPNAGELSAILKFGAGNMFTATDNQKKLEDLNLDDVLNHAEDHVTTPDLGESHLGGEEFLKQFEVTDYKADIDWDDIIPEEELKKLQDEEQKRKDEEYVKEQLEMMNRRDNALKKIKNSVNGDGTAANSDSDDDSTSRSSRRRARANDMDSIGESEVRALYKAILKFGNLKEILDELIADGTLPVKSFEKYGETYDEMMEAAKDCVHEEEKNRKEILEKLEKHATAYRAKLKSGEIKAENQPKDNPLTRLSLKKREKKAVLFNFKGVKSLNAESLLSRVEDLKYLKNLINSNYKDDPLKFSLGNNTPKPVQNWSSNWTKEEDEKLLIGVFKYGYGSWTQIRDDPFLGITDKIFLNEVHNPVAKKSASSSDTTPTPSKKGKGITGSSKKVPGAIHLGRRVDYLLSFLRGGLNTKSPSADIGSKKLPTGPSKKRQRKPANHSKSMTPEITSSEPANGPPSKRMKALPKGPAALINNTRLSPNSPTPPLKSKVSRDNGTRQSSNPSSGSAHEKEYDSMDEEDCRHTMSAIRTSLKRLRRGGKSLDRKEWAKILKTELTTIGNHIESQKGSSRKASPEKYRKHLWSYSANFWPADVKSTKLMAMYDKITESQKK

Protein translocase subunit SecA (Escherichia coli (strain K12)), sequence (P10408 whole entry): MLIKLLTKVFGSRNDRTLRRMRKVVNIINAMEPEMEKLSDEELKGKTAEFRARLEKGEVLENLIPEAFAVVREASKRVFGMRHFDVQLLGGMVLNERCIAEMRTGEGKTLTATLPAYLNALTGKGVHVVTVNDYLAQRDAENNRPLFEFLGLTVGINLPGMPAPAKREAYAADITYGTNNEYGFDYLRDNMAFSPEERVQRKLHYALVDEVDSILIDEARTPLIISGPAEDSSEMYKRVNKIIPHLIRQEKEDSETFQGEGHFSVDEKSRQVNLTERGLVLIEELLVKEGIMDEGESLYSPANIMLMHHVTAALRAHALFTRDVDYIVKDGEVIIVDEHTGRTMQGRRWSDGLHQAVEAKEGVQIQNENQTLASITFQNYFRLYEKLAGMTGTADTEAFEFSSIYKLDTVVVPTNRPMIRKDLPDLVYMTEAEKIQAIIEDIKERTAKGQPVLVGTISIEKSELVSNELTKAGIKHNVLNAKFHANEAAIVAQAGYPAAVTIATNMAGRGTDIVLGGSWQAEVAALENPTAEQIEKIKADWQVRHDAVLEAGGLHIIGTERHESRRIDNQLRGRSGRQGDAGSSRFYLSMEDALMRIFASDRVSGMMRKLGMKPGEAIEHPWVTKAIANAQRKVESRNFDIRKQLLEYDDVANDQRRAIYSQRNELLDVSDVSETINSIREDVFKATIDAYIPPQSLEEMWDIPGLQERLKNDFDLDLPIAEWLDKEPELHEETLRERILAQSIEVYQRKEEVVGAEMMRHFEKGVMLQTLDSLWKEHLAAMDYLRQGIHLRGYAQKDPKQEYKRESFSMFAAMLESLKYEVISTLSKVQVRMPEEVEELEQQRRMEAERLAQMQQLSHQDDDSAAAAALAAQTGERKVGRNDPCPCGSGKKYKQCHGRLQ
Sialic acid-binding Ig-like lectin 9 (Homo sapiens), sequence (Q9Y336 whole entry): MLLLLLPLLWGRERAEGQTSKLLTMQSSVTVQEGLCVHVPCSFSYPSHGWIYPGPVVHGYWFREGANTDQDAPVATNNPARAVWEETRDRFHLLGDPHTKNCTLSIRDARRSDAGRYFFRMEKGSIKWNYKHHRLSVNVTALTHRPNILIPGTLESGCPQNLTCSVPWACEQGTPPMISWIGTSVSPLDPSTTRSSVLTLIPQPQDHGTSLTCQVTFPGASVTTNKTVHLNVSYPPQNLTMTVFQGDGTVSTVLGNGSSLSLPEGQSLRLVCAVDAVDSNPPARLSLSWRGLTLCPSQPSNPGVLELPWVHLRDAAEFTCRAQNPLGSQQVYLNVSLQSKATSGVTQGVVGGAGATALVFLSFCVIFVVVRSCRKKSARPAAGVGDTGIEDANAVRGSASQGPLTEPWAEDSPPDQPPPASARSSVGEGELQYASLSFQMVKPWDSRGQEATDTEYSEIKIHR

Structure (SMILES) | Percent Effect [1] [%] | Percent Effect [2] [%] | Percent Effect [3] [%] | Percent Effect [4] [%] | Percent Effect (Trypanosoma cruzi) [%] | Percent Effect [5] [%] | Percent Effect [6] [%] | Percent Effect (Homo sapiens) [%] | Percent Effect [7] [%] | Percent Effect [8] [%] | Percent Effect [9] [%]
CCc1nccn1C1CCCN(C(=O)c2cn3cccnc3n2)C1 (configuration not stated) | -1.83 | 2.7 | -8.93 | 1.79 | -2.17 | 2.81 | -3.96 | -7.1 | 1.48 | -1.24 | 1.22
COCCN(C)CC(=O)N1C[C@H]2CC[C@@H]1CN(C(=O)c1ccncc1)C2 | -4.1 | 5.33 | -2.28 | 3.27 | -5.75 | 1.56 | 17.1 | 27.7 | 6.01 | 13.6 | -5.9
CC(C)(C)c1nnc(CN2CCCC2c2noc(C3CC3)n2)o1 (configuration not stated) | 0.285 | 8.11 | 0.0576 | -0.506 | 2.32 | -0.554 | 8.08 | -8.49 | 10.9 | 28.1 | -6.45
CCCNC(=O)c1sc(Nc2ccc(Cl)cn2)nc1C | -0.647 | 17.3 | -1.88 | -4.2 | 4.13 | -0.88 | 13.5 | -1.08 | 7.41 | 7.69 | -6.09
COC(=O)CS(=O)(=O)CCC(=O)N1CCCC1c1ccsc1 (configuration not stated) | -3.22 | 6.94 | -5.88 | 21.4 | 2.82 | -2.21 | 5.44 | -6.88 | 5.26 | 7.69 | -2.96
CC1CCN(CCNC(=O)C2CCN(S(N)(=O)=O)CC2)CC1 | -1.93 | 9.72 | -5.79 | -4.04 | -3.4 | 1.77 | 10 | 3.48 | 2.1 | 5.13 | -2.96
Cc1cnn(CC(C)NCc2csc(-c3ccsc3)n2)c1 (configuration not stated) | -3.78 | -3.8 | -1.07 | 0.382 | 0.923 | -1.94 | 28.1 | 12.5 | 6.25 | 12.7 | -20.9
CCn1nc(CNC(=O)C2CC(=O)N(C3CCCC3)C2)c2ccccc21 (configuration not stated) | -9.13 | 2.7 | 3.05 | 28.4 | -1.74 | -2.86 | 3.79 | 10.4 | -0.529 | 2.44 | -3.19
Clc1ccc2oc(C3CCN(Cc4cccnc4)CC3)nc2c1 | 0.753 | 13.5 | 5.18 | 16.9 | 5.02 | -10.5 | 15.5 | 32.2 | -0.529 | 12.2 | -6.96
CCOc1cccc(C(=O)NCCC(=O)Nc2ccncc2)c1 | -1.91 | -5.26 | 3.2 | -0.438 | -2.43 | 8.28 | 13.7 | 3.36 | 4.25 | 10.4 | -3.67
CCc1ccc(S(=O)(=O)Nc2c(C)cccc2C(=O)O)s1 | -6.89 | 5.26 | -2.41 | 7.53 | 2.71 | -2.16 | 3.64 | -1.38 | 2.46 | 6.17 | 2.56
O=C1[C@@H]2CCN(Cc3ccncc3)C[C@@H]2OCCN1c1ccccc1 | -4.52 | 8 | 4.63 | 0.633 | 4.33 | -3.5 | 15.6 | -13.1 | 8.51 | 14.1 | -5.17
O=C(N[C@@H]1CN(Cc2ccc3c(c2)OCO3)[C@@H]2CCCO[C@@H]21)C1CC1 | -7.03 | 0 | -0.94 | 0.764 | -5.99 | -55 | 13.2 | 4.07 | 1.04 | -60 | -2.23
Cc1cc(NC(=O)CN2CCn3c(nnc3C3CC3)C2)n(C)n1 | -3.7 | -5.26 | 11.5 | -1.43 | -4.7 | 0 | 4.84 | 21.3 | -0.49 | 0 | 3.45
O=C(c1cnccn1)N1CCN2C[C@H](OCc3ccccn3)C[C@H]2C1 | -0.668 | 0 | 2.67 | 7.25 | -3.09 | 0.538 | 13 | -9.74 | 1.04 | -2.5 | 3.56
COc1ccc(C2=CCN(C(=O)C3CC(=O)N(C4CC4)C3)CC2)cc1 (configuration not stated) | -3.27 | -5.26 | 2.62 | -10.1 | -2.15 | 2.16 | 1.61 | 19.9 | 2.46 | -6.17 | -1.27
CCC(C)(NCC(=O)Nc1nc(C)cs1)c1nc(C)cs1 (configuration not stated) | 0.0522 | 10.8 | -10.8 | -1.43 | -3.62 | -2.73 | 7.47 | 21 | 7.53 | 13.6 | -3.58
CCN1CC2(CC1=O)CN(Cc1ccco1)CCN(C(=O)N(C)C)C2 (configuration not stated) | -0.643 | 2.74 | 1.96 | 9.02 | -1.39 | 4.39 | 6.59 | -2.04 | 5.21 | 11.1 | 0.322
c1ccc(CN2CCN(Cc3cscn3)CC2)cc1 | -3.29 | 15.6 | 2.52 | 7.55 | 0.49 | 3.58 | 7.2 | 7.07 | 8.57 | 18.8 | -19.7
c1cnnc(N2CCCC2CNCc2cc[nH]n2)c1 (configuration not stated) | -2.52 | 0 | 4.85 | -5.55 | 4.89 | 3.45 | -1.34 | -3.22 | 1.47 | 7.32 | -6.65
OC(CN1CCN(Cc2ccc(F)c(F)c2)CC1)C1CC1 (configuration not stated) | -3.08 | 8.22 | 2.45 | 0.902 | 5.68 | -1.82 | 8.16 | 13.1 | 6.45 | 20 | -6.1
CSCC(CCO)NC(=O)Nc1cc(C)ccc1C (configuration not stated) | -3.37 | 2.74 | 0.417 | -7.14 | -7.83 | 4.09 | 15.3 | 5.34 | 1.07 | 5 | -3.27
